# In the supplement of paper PMC8728848:
# Only a selection was taken, and the strongest signals are over-represented in it overall.
# Tests used:
# Test in all cases: glycan array binding signal (z-score within array); higher = stronger binding
# Details in all cases: glycan notation: IUPAC condensed, linker removed
# Fuc(a1-2)Gal = molecular target: Fuc(a1-2)Gal
# Procedure, shortened: (§1)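 Negative Z-scores can be read as non-binding. The Z-score is calculated within each array and then averaged across arrays of one protein sequence at different concentrations or buffers and across linkers. Arrays, 3228 in all, were curated from the Consortium for Functional Glycomics database and kept only where the protein sequence was available.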
# [1] = molecular target: Fuc(a1-2)Gal(b1-3)GlcNAc(b1-2)Man(a1-3)[Fuc(a1-2)Gal(b1-3)GlcNAc(b1-2)Man(a1-6)]Man(b1-4)GlcNAc(b1-4)GlcNAc
# Procedure, shortened: as §1
# [2] = molecular target: Fuc(a1-2)Gal(b1-3)GlcNAc(b1-3)[Neu5Ac(a2-6)Gal(b1-4)GlcNAc(b1-6)]Gal(b1-4)Glc
# Procedure, shortened: as §1
# Fuc(a1-2)Gal(b1-4)Glc6S = molecular target: Fuc(a1-2)Gal(b1-4)Glc6S
# Procedure, shortened: as §1
# Fuc(a1-2)Gal(b1-4)GlcNAc = molecular target: Fuc(a1-2)Gal(b1-4)GlcNAc
# Procedure, shortened: as §1
# Fuc(a1-2)[Gal(a1-3)]Gal = molecular target: Fuc(a1-2)[Gal(a1-3)]Gal
# Procedure, shortened: as §1
# [3] = molecular target: Fuc(a1-2)[Gal(a1-3)]Gal(b1-3)GlcNAc(b1-2)Man(a1-3)[Fuc(a1-2)[Gal(a1-3)]Gal(b1-3)GlcNAc(b1-2)Man(a1-6)]Man(b1-4)GlcNAc(b1-4)[Fuc(a1-6)]GlcNAc
# Procedure, shortened: as §1
# [4] = molecular target: Fuc(a1-2)[Gal(a1-3)]Gal(b1-4)GlcNAc
# Procedure, shortened: as §1
# [5] = molecular target: Fuc(a1-2)[GalNAc(a1-3)]Gal(b1-4)GlcNAc(b1-2)Man(a1-3)[Fuc(a1-2)[GalNAc(a1-3)]Gal(b1-4)GlcNAc(b1-2)Man(a1-6)]Man(b1-4)GlcNAc(b1-4)GlcNAc
# Procedure, shortened: as §1
# [6] = molecular target: Fuc(a1-2)[GalNAc(b1-3)]Gal
# Procedure, shortened: as §1
# [7] = molecular target: Fuc(a1-3)[Gal(b1-4)]Glc6S
# Procedure, shortened: as §1
# [8] = molecular target: Fuc(a1-3)[Gal(b1-4)]GlcNAc(b1-3)Gal(b1-3)[Fuc(a1-4)]GlcNAc
# Procedure, shortened: as §1
# Fuc(a1-4)GlcNAc = molecular target: Fuc(a1-4)GlcNAc
# Procedure, shortened: as §1
# [9] = molecular target: Gal(a1-3)Gal(b1-4)GlcNAc(b1-2)Man(a1-3)[Gal(a1-3)Gal(b1-4)GlcNAc(b1-2)Man(a1-6)]Man(b1-4)GlcNAc(b1-4)GlcNAc
# Procedure, shortened: as §1
# Gal(a1-3)GalNAc = molecular target: Gal(a1-3)GalNAc
# Procedure, shortened: as §1
# [10] = molecular target: Gal(a1-4)Gal(b1-3)GlcNAc(b1-2)Man(a1-3)[Gal(a1-4)Gal(b1-3)GlcNAc(b1-2)Man(a1-6)]Man(b1-4)GlcNAc(b1-4)GlcNAc
# Procedure, shortened: as §1
# Gal(a1-4)Gal(b1-4)GlcNAc = molecular target: Gal(a1-4)Gal(b1-4)GlcNAc
# Procedure, shortened: as §1
# [11] = molecular target: Gal(a1-4)Gal(b1-4)GlcNAc(b1-2)Man(a1-3)[Gal(a1-4)Gal(b1-4)GlcNAc(b1-2)Man(a1-6)]Man(b1-4)GlcNAc(b1-4)GlcNAc
# Procedure, shortened: as §1
# Gal(a1-4)GlcNAc = molecular target: Gal(a1-4)GlcNAc
# Procedure, shortened: as §1
# [12] = molecular target: Gal(b1-3)GlcNAc(b1-2)Man(a1-3)[Gal(b1-3)GlcNAc(b1-2)Man(a1-6)]Man(b1-4)GlcNAc(b1-4)GlcNAc
# Procedure, shortened: as §1
# [13] = molecular target: Gal(b1-3)GlcNAc(b1-2)Man(a1-3)[Gal(b1-3)GlcNAc(b1-2)Man(a1-6)]Man(b1-4)GlcNAc(b1-4)[Fuc(a1-6)]GlcNAc
# Procedure, shortened: as §1
# [14] = molecular target: Gal(b1-3)GlcNAc(b1-2)Man(a1-3)[GlcNAc(b1-4)][Gal(b1-3)GlcNAc(b1-2)Man(a1-6)]Man(b1-4)GlcNAc(b1-4)GlcNAc
# Procedure, shortened: as §1
# [15] = molecular target: Gal(b1-3)GlcNAc(b1-2)[Gal(b1-3)GlcNAc(b1-6)]Man(a1-6)[Gal(b1-3)GlcNAc(b1-2)Man(a1-3)]Man(b1-4)GlcNAc(b1-4)GlcNAc
# Procedure, shortened: as §1
# [16] = molecular target: Gal(b1-3)GlcNAc(b1-3)Gal(b1-3)GlcNAc
# Procedure, shortened: as §1
# [17] = molecular target: Gal(b1-3)[Fuc(a1-4)]GlcNAc(b1-3)Gal(b1-4)[Fuc(a1-3)]GlcNAc
# Procedure, shortened: as §1
# [18] = molecular target: Gal(b1-4)GlcNAc(a1-6)Gal(b1-4)GlcNAc
# Procedure, shortened: as §1
# [19] = molecular target: Gal(b1-4)GlcNAc(b1-2)Man(a1-3)Man(b1-4)GlcNAc(b1-4)GlcNAc
# Procedure, shortened: as §1
# [20] = molecular target: Gal(b1-4)GlcNAc(b1-2)Man(a1-3)[GlcNAc(b1-2)Man(a1-6)]Man(b1-4)GlcNAc(b1-4)GlcNAc
# Procedure, shortened: as §1
# [21] = molecular target: Gal(b1-4)GlcNAc(b1-3)Gal(b1-4)GlcNAc(b1-2)Man(a1-3)[Gal(b1-4)GlcNAc(b1-3)Gal(b1-4)GlcNAc(b1-2)Man(a1-6)]Man(b1-4)GlcNAc(b1-4)[Fuc(a1-6)]GlcNAc
# Procedure, shortened: as §1
# [22] = molecular target: Gal(b1-4)GlcNAc(b1-3)Gal(b1-4)GlcNAc(b1-3)Gal(b1-4)GlcNAc(b1-3)Gal(b1-4)GlcNAc(b1-2)[Gal(b1-4)GlcNAc(b1-3)Gal(b1-4)GlcNAc(b1-3)Gal(b1-4)GlcNAc(b1-3)Gal(b1-4)GlcNAc(b1-6)]Man(a1-6)[Gal(b1-4)GlcNAc(b1-3)Gal(b1-4)GlcNAc(b1-3)Gal(b1-4)GlcNAc(b1-3)Gal(b1-4)GlcNAc(b1-2)Man(a1-3)]Man(b1-4)GlcNAc(b1-4)[Fuc(a1-6)]GlcNAc
# Procedure, shortened: as §1
# [23] = molecular target: Gal(b1-4)GlcNAc(b1-3)Gal(b1-4)GlcNAc(b1-3)Gal(b1-4)GlcNAc(b1-3)Gal(b1-4)GlcNAc(b1-3)Gal(b1-4)GlcNAc(b1-3)Gal(b1-4)GlcNAc(b1-2)Man(a1-3)[Gal(b1-4)GlcNAc(b1-3)Gal(b1-4)GlcNAc(b1-3)Gal(b1-4)GlcNAc(b1-3)Gal(b1-4)GlcNAc(b1-3)Gal(b1-4)GlcNAc(b1-3)Gal(b1-4)GlcNAc(b1-2)Man(a1-6)]Man(b1-4)GlcNAc(b1-4)GlcNAc
# Procedure, shortened: as §1
# [24] = molecular target: Gal(b1-4)GlcNAc(b1-6)GalNAc
# Procedure, shortened: as §1
# [25] = molecular target: Gal(b1-4)GlcNAc(b1-6)[Gal(b1-3)]GalNAc
# Procedure, shortened: as §1
binder,measurement,setting,value
RBMC1 (Vibrio cholerae) (protein) QQSQRVVTADNLMYLRSGFAIDAIGTTVNNLVGGPVQGTNGGVLRAPIALDQLQSVEVTSGLYNWGGYHIVAIKFTMKDGSSVLLGSTHYASNKKVETYTVPQGKRIKQINVWTGGWLVEGFQFVY,glycan array binding signal (z-score),Fuc(a1-2)Gal,-0.366
same,glycan array binding signal (z-score),[1],1.37
same,glycan array binding signal (z-score),[2],-0.436
same,glycan array binding signal (z-score),Fuc(a1-2)Gal(b1-4)Glc6S,-0.119
same,glycan array binding signal (z-score),Fuc(a1-2)Gal(b1-4)GlcNAc,-0.362
same,glycan array binding signal (z-score),Fuc(a1-2)[Gal(a1-3)]Gal,-0.15
same,glycan array binding signal (z-score),[3],-0.324
same,glycan array binding signal (z-score),[4],-0.311
same,glycan array binding signal (z-score),[5],0.123
same,glycan array binding signal (z-score),[6],-0.299
same,glycan array binding signal (z-score),[7],-0.164
same,glycan array binding signal (z-score),[8],-0.378
same,glycan array binding signal (z-score),Fuc(a1-4)GlcNAc,-0.041
same,glycan array binding signal (z-score),[9],2.77
same,glycan array binding signal (z-score),Gal(a1-3)GalNAc,-0.237
same,glycan array binding signal (z-score),[10],1.41
same,glycan array binding signal (z-score),Gal(a1-4)Gal(b1-4)GlcNAc,-0.178
same,glycan array binding signal (z-score),[11],3.8
same,glycan array binding signal (z-score),Gal(a1-4)GlcNAc,-0.353
same,glycan array binding signal (z-score),[12],2.48
same,glycan array binding signal (z-score),[13],0.912
same,glycan array binding signal (z-score),[14],-0.049
same,glycan array binding signal (z-score),[15],-0.266
same,glycan array binding signal (z-score),[16],-0.311
same,glycan array binding signal (z-score),[17],-0.3
same,glycan array binding signal (z-score),[18],-0.36
same,glycan array binding signal (z-score),[19],-0.354
same,glycan array binding signal (z-score),[20],1.72
same,glycan array binding signal (z-score),[21],2.64
same,glycan array binding signal (z-score),[22],-0.194
same,glycan array binding signal (z-score),[23],0.712
same,glycan array binding signal (z-score),[24],-0.186
same,glycan array binding signal (z-score),[25],0.163
